From publication PMC4336329 (PLoS ONE, 2015)
Among all 310,000 compounds or so, about 14,000 (4.5%) showed an effect of 50% or more. Effects have a minus sign here. Only a selection was taken, and strong results are over-represented in it overall.

target: human ether-à-go-go-related gene (hERG) potassium channel (human, UniProt Q12809); assay: primary screen, population patch clamp on CHO cells stably expressing hERG; higher = less effect of the substance
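Further: peak tail current of the secondary pulse compared with the same well before compound.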

Chain of human ether-à-go-go-related gene (hERG) potassium channel (Q12809 whole entry, looked up): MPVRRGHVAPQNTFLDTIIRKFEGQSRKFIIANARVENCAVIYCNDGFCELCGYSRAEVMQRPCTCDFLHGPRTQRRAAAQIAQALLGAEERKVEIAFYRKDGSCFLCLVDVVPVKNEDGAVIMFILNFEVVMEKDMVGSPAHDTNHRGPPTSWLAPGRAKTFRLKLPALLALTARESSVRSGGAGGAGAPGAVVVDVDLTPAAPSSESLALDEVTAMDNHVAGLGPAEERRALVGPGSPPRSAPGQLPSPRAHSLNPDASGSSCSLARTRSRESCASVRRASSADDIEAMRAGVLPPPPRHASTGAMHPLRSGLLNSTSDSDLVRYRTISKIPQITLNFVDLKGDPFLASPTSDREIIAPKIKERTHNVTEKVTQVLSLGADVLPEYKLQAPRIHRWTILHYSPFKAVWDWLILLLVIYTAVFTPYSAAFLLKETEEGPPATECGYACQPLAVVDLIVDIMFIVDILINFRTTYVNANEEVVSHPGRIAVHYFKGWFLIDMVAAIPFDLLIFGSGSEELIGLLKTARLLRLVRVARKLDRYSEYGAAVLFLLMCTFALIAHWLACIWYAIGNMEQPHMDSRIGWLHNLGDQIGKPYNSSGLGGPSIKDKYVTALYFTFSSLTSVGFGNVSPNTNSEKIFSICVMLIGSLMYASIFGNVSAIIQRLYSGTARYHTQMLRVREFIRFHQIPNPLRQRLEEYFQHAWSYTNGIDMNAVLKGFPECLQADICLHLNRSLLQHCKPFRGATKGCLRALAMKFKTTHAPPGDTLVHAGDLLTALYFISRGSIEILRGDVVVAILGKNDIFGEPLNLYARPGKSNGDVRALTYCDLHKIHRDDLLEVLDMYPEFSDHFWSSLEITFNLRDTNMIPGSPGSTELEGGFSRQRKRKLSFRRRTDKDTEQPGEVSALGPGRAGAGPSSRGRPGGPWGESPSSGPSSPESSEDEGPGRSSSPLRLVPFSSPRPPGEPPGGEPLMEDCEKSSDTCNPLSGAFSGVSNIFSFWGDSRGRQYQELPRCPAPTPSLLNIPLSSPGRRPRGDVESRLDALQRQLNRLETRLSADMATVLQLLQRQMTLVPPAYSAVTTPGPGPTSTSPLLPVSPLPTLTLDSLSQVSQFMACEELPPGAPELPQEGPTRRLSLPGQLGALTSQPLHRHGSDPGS

Point of comparison: O=C(c1ccncc1)N1CCN(C(=O)c2cccs2)CC1, “hERG current change (%, negative = inhibition) at 10uM” value 6.46%. Against it:
- CCOc1ccc(CC(=NCCc2ccccc2)C2=C(O)CC(C)(C)CC2=O)cc1OCC — lower, -21.3%
- O=C(O)c1ccccc1CSc1nnnn1-c1ccccc1 — higher, 12.6%
- Cc1cc(C)cc(N=C2NC(=O)/C(=C/c3cccs3)S2)c1 — higher, 14.7%
- CC(=O)c1ccccc1NC(=O)C1C2CCC(O2)C1C(=O)O (centres unmarked) — higher, 8.81%
- Cc1c(CCO)c(=O)[nH]n1C(=O)c1c(F)cccc1F — lower, -1.76%
- COc1ccc(-c2n[nH]c(=S)n2-c2ccc(C)cc2C)cc1 — higher, 19.5%
- CC(NC(=O)c1ccc(CS(C)(=O)=O)cc1)c1cccc2ccccc12 (centres unmarked) — higher, 10.1%
- CCOc1ccc(NC(=O)Nc2cc(-c3ccccc3)sc2C(=O)OC)cc1 — lower, -4.41%
- COC(=O)C1=C(c2ccc(OC)c(OC)c2)C[C@@H]2CC[C@H]1N2C(=O)NCCO — higher, 15.5%
- CC(C)(C)OC(=O)N1CCC[C@H]1C(=O)Nc1ccc(Br)cc1 — higher, 13.5%
- CCN1CCN(c2ccc(S(=O)(=O)N3CCOCC3)cc2NC(=O)CCC(C)C)CC1 — lower, -26.3%
- C/C(CC(=O)Nc1cc(C)ccn1)=N\NC(=O)c1ccncc1 — higher, 19.7%
- Cc1ccccc1C(=O)N1CCC(C(=O)N2CCN(c3ncccn3)CC2)CC1 — higher, 7.94%
- CC1CCCC(N2CCN(C(=O)c3ccc(F)cc3)CC2)C1 (centres unmarked) — lower, -44.1%
- O=C(CCSc1ccc(Cl)cc1)N1CCN(c2ncccn2)CC1 — lower, -60.6%
- O=C(c1ccc(Cn2cc(Cl)c([N+](=O)[O-])n2)cc1)N1CCN(Cc2ccccc2)CC1 — lower, -12.5%
- O=C(c1ccc(Cl)cc1)N1CCC(C(=O)N2CCN(c3ncccn3)CC2)CC1 — lower, -56.6%
- Cl.O=C(c1ccc(Cn2ccc([N+](=O)[O-])n2)cc1)N1CCN(Cc2ccccc2)CC1 — lower, -56.1%
- O=C(c1ccc(Cl)cc1)N1CCN(c2ncccn2)CC1 — higher, 6.85%
- CC1CCCC(N2CCN(C(=O)c3ccc([N+](=O)[O-])cc3)CC2)C1.O=C(O)C(=O)O (centres unmarked) — lower, -71.9%
- O=C(CCSc1ccc(Cl)cc1)N1CCCCCC1 — lower, -4.88%
- O=C(c1ccc([N+](=O)[O-])o1)N1CCN(Cc2ccccc2)CC1 — lower, 2.99%
- CC1CCCC(N2CCN(C(=O)c3cccc(F)c3)CC2)C1.O=C(O)C(=O)O (centres unmarked) — lower, -6.93%
- O=C(CCSc1ccc(Cl)cc1)N1CCN(c2ccc(O)cc2)CC1 — lower, -23.8%
- CCN(Cc1ccccc1)C(=O)CCc1nnc(CCCc2ccccc2)o1 — higher, 21.1%
- COc1cc(C(=O)NC(=S)Nc2ccc3oc(=O)ccc3c2)cc(OC)c1OC — higher, 9.8%
- CC(=O)OC1COC(n2ccc3cc([N+](=O)[O-])ccc32)C(OC(C)=O)C1OC(C)=O (centres unmarked) — lower, -12.2%
- CC(C)C(=O)Nc1ccc(Sc2ccc(F)cc2)cc1 — lower, -3.48%
- CCC(C)Nc1nc2c(c(=O)n(C)c(=O)n2C)n1Cc1ccc(Cl)cc1 (centres unmarked) — lower, -7.45%
- COc1ccccc1-c1nc(SCC(=O)O)n[nH]1 — lower, -1.65%
- COc1ccc(N=Cc2c(O)n(-c3ccc(OC)cc3)c(=O)c3ccccc23)cc1 — higher, 15.2%
- O=C(c1ccccc1)N1CCN(C(=O)c2ccc([N+](=O)[O-])cc2)CC1 — lower, -53.9%
- O=C(c1ccc([N+](=O)[O-])cc1)N1CCCC1 — lower, 4.5%
- CCN1CCN(C(=S)c2ccc([N+](=O)[O-])cc2)CC1 — lower, -36.9%
- CC(=O)N1CCN(c2nc3ccc([N+](=O)[O-])cc3s2)CC1 — lower, -46.6%
- O=C(c1ccccc1)N1CCN(C(=O)c2ccccc2)CC1 — lower, 1.49%
- O=C(c1ccccc1)N1CCN(c2nc3ccc([N+](=O)[O-])cc3s2)CC1 — lower, -55.4%
- CC(=O)N1CCN(C(=O)c2ccc(Oc3ccccc3)cc2)CC1 — higher, 19.1%
- O=C(c1ccccc1)N1CCN(C(=O)c2ccc(OC(F)(F)F)cc2)CC1 — lower, -62.8%
- O=CN1CCN(C(=O)c2ccc([N+](=O)[O-])cc2)CC1 — lower, -22.3%
- O=C(c1cccs1)N1CCN(c2nc3ccc([N+](=O)[O-])cc3s2)CC1 — lower, -7.47%
- O=[N+]([O-])c1ccc(C(=S)N2CCN(Cc3ccccc3)CC2)cc1 — lower, -57.6%
- Oc1ccc(C(=S)N2CCN(Cc3ccccc3)CC2)cc1 — lower, -5.46%
- O=C(c1cc(N2C(=O)C3C4CCC(C4)C3C2=O)ccc1Cl)N1CCCCCC1 (centres unmarked) — lower, 3.82%
- O=C(c1ccccc1)N1CCC(O)(c2ccc3c(c2)OCO3)CC1 — lower, -12.4%
- CCn1c(CNC(=O)c2ccc3c(c2)OCO3)nnc1SCC(=O)Nc1ccccc1F — lower, -6.31%
- O=C(Nc1ccccc1)c1ccco1 — higher, 15%
- COC(=O)c1sccc1NC(=S)N1C(C)CCCC1C (centres unmarked) — lower, -7.4%
- Cc1ccc(S(=O)(=O)c2nc(C)c3c(n2)CCC3)cc1 — lower, 3.61%
- COc1ccc(C(=O)COC(=O)CCc2ccccc2)cc1 — lower, -11.4%
- CC(=O)c1ccc(NC(=O)C(C)Sc2nnc(C3CCCCC3)o2)cc1 (centres unmarked) — lower, -4.84%
- CN1C(=O)N(C)C(=O)C2(Cc3cc([N+](=O)[O-])ccc3N(C)C2c2ccccc2)C1=O (centres unmarked) — lower, -17.6%
- O=C(c1ccc([N+](=O)[O-])cc1)N1CCN(C(=O)c2cccs2)CC1 — lower, -70.3%
- CN1C(=O)N(C)C(=O)C2(Cc3cc([N+](=O)[O-])ccc3N3CCN(C(=O)c4ccccc4)CC32)C1=O (centres unmarked) — lower, -65%
- O=C(c1ccc2nc(-c3ccco3)c(-c3ccco3)nc2c1)N1CCN(c2ccccc2)CC1 — lower, -15.4%
- O=C(c1ccc2nc(-c3ccco3)c(-c3ccco3)nc2c1)N1CCN(c2ncccn2)CC1 — lower, -67.8%
- O=C(c1ccc(-c2ccccc2)cc1)N1CCN(c2ncccn2)CC1 — lower, -5.92%
- CC(C)N1CCN(C(=O)c2ccc([N+](=O)[O-])cc2)CC1 — lower, -39.8%
- O=C1NC(=O)C2(Cc3cc([N+](=O)[O-])ccc3N3CCN(C(=O)c4ccccc4)CC32)C(=O)N1 (centres unmarked) — higher, 23%
- Cc1cc(-c2ccccc2)n(-c2ccc(C(=O)N3CCN(c4ncccn4)CC3)cc2)n1 — lower, -56.4%
- Cc1ccc(C)c(N2CCN(C(=O)c3ccc4nc(-c5ccco5)c(-c5ccco5)nc4c3)CC2)c1 — higher, 21.1%
- Cc1cc(C)n(-c2ccc(C(=O)N3CCN(c4ccccn4)CC3)cc2)n1 — lower, -32.5%
- CCC1=NC(c2ccccc2OC)N(O)C1(C)C (centres unmarked) — higher, 15.9%
- CCOc1ccc(C(=O)NCC(=O)NCC(c2cccs2)N2CCOCC2)cc1 (centres unmarked) — lower, 4.69%
- c1ccc2c(NC3CCCC3)nnc(NC3CCCC3)c2c1 — lower, -74.9%
- c1ccc(-c2nc(NC3CCCC3)c3ccccc3n2)cc1 — higher, 20.5%
- c1csc(-c2nnc(NC3CCCCC3)c3ccccc23)c1 — lower, -75.4%
- c1csc(-c2nc3ccccn3c2NC2CCCCC2)c1 — higher, 8.81%
- Oc1ccccc1-c1nc(NC2CCCC2)c2ccccc2n1 — higher, 17.8%
- O=C(O)C(=O)O.c1csc(-c2nnc(N3CCCCCC3)c3ccccc23)c1 — lower, -20.9%
- CC(C)c1nc(=S)n(-c2ccccc2)[nH]1 — higher, 17.5%
- COc1cccc(Cn2nnc(C(=O)Nc3cc(C)ccc3OC)c2N)c1 — higher, 8.11%
- CCOC(=O)C1C(=O)NC(c2ccccc2)=NC1c1ccc(O)c(OC)c1 (centres unmarked) — higher, 9.11%
- Cc1ccccc1CN1C(=O)[C@@H]2Cc3c([nH]c4ccccc34)C(C)(C)N2C1=O — higher, 19%
- Cl.N=c1sccn1CC(=O)N1CCc2ccccc21 — lower, -8.84%
- Cc1ccc(NC2=Nc3ccccc3CS2)cc1 — higher, 8.04%
- CCOC(=O)c1c(NC(=O)CSc2nc3ccccc3o2)sc(C)c1C — higher, 19.4%
- Cc1ccc2c(c1)nnn2C1CCN(CC(=O)Nc2ccc3c(c2)OCCO3)CC1 — lower, -55.5%
- Cc1ccc2c(c1)nnn2C1CCN(CC(=O)N2CCN(c3ccc(F)cc3)CC2)CC1 — lower, -70.3%
- O=C(CN1CCC(n2nnc3cc(C(F)(F)F)ccc32)CC1)Nc1ccc2c(c1)OCCO2 — lower, -36.5%
- Cc1ccc2c(c1)nnn2C1CCN(CC(=O)c2ccc(Cl)cc2)CC1 — lower, -45.9%
- Cc1ccc2c(c1)nnn2C1CCN(C(=O)C23CC4CC(CC(C4)C2)C3)CC1 — lower, 1.11%
- Cc1ccc2c(c1)nnn2C1CCN(CC(=O)Nc2ccc(F)cc2)CC1 — lower, -65.4%
- Cc1ccccc1C(=O)NC1CCN(CC(=O)Nc2ccc3c(c2)OCCO3)CC1 — lower, 2.93%
- O=C(CN1CCC(n2nnc3cc(F)ccc32)CC1)Nc1ccc2c(c1)CCC2 — lower, -21.3%
